Compound activity from PubChem.
TrxR1 substrate: substrates of rat thioredoxin reductase 1; O89049; purified TrxR1 substrate turnover, NADPH consumption readout; hit rate 0.01% among 390,000; AID 588456; Potency, µM (doses to about 114 µM), for the others: top-dose activity change, negative = substrate turnover; also: potency is read from the fitted curve at half-maximal effect; % is scaled to controls: 0 for no effect and ±100 for the full control effect; nearly all actives have a fitted effect of over 50% in size
Target sequence (O89049 whole entry, looked up): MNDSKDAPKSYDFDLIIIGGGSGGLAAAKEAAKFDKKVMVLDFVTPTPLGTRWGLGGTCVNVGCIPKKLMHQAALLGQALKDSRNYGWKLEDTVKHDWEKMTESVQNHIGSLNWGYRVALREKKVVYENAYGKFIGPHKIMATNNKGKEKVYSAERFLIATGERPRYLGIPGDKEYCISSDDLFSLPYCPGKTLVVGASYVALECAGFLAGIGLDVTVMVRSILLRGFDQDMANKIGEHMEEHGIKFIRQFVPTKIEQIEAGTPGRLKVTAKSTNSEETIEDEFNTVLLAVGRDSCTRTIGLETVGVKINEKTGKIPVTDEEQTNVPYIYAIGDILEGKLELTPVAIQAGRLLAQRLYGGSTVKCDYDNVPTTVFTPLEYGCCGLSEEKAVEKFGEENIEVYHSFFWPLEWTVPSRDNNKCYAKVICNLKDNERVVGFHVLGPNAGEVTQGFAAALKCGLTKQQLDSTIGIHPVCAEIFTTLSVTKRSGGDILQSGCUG
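Rat TrxR1, dispensed at 90 nM, was prereduced with 400 uM NADPH (final) for 5 min at ~22 deg C, then incubated with compound 15 min before 400 uM selenite. A first-read NADPH fluorescence drop versus no-compound background flagged substrates.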
GCN5L2 inh-1: GCN5L2 (KAT2A) acetyltransferase inhibition; GCN5L2 HAT assay, ThioGlo1 CoA-SH fluorescence; Potency, µM (highest dose often 58.9 µM), without a hit: at the top dose activity change, negative = inhibition, hits mostly inhibitors; hit rate 0.21% among 390,000; also: potency is read from the fitted curve at half-maximal effect; % is scaled to controls: 0 for no effect and ±100 for the full control effect
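Free CoA generated was detected with ThioGlo1 (50uM) fluorescence at Ex340nm/Em540nm, read immediately and after 20 min at room temperature. Enzyme, 20 nM in HEPES pH 7.5 buffer, saw compounds 15 min before adding 75uM H3(1-25) peptide and 70uM acetyl-CoA.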
VDR inhibitor: vitamin D3 receptor (human) inhibition. VDR-SRC2-3 peptide fluorescence polarization, 2 h. P11473. Potency, µM, without a hit: max response, negative = inhibition, actives largely listed as inhibitors. hit rate 0.93% among 400,000. AID 504847; also: potency is read from the fitted curve at half-maximal effect; % is scaled to controls: 0 for no effect and ±100 for the full control effect
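FP read-out; VDR + SRC2-3 coactivator peptide; 23 nl compound by pintool; 2 h RT incubation; reagents held at 4 deg C, protected from light.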
rTrxR1 inhibitor: inhibitors of rat thioredoxin reductase 1; hit rate 1% among 390,000; Potency, µM (doses to about 114 µM), for the others: top-dose activity change, negative = inhibition, most hits filed as inhibitors; recombinant rTrxR1, NADPH fluorescence consumption, selenite substrate; O89049; AID 588453; also: potency is read from the fitted curve at half-maximal effect; % is scaled to controls: 0 for no effect and ±100 for the full control effect; nearly all actives have a fitted effect of over 65% in size
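Rat TrxR1 (90 nM in the dispensed reagent) was pre-reduced with 400 uM NADPH for 5 min at room temperature, then incubated with compound for 15 min. After 400 uM selenite was added, NADPH fluorescence (Ex 340/Em 450 nm) was followed for 8 min.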
GCN5L2 inh-2: human KAT2A HAT inhibition, hit confirmation. shares compounds with GCN5L2 inh-1. GCN5L2 HAT, ThioGlo1 CoA fluorescence, 20 min. Potency, µM, actives largely listed as inhibitors. hit rate 70% among 140. AID 588347
VDR inh confirm: inhibits human vitamin D receptor, primary hit validation | shares compounds with VDR inhibitor | VDR-coactivator inhibition assay, qHTS confirmation | Potency, µM, usual class: inhibitors | hit rate 89% among 840; also: potency is read from the fitted curve at half-maximal effect
VDR FP fluor: blocks human VDR-coactivator binding in fluorescein assay; shares compounds with VDR inhibitor; VDR-coactivator binding, fluorescein fluorescence polarization; Potency, µM (highest dose often 57.1 µM), for inactives: at the highest dose activity change, negative = inhibition, hits mostly inhibitors; hit rate 48% among 840; AID 602200; also: potency is read from the fitted curve at half-maximal effect
VDR bla: inhibits human VDR in beta-lactamase reporter cells; shares compounds with VDR inhibitor; hit rate 23% among 840; Potency, µM (doses to about 46.1 µM), for inactives: top-dose activity change, negative = inhibition, hits mostly inhibitors; AID 602202; VDR beta-lactamase reporter cells, FRET ratio; cells co-treated with VDR agonist LG190178; also: potency is read from the fitted curve at half-maximal effect; % is scaled to controls: 0 for no effect and ±100 for the full control effect
VDR cytotox: counter-screen for vitamin D receptor inhibitors: cytotoxicity; Potency, µM (top dose mostly 48.3 µM), without a hit: top-dose activity change, negative = cytotoxicity, hits mostly cytotoxic; cytotoxicity counter-screen, cell viability, qHTS; hit rate 18% among 840; shares compounds with VDR inhibitor;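 also: potency is read from the fitted curve at half-maximal effect; plate controls were DMSO for no effect and high-concentration cycloheximide for full effect; nearly all actives have a fitted effect of over 75% in size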
* hit, by the source's call; i = inactive; ? = inconclusive; nt = not tested or not shown; [ ] = dose if it differs, or a comment. In the library only some 1.8% were active in any assay of this set; here they are far more common. Calls follow the shape of the dose curve; as a rule, active = well fitted curve in the direction sought with a large enough effect; inconclusive = small, poorly fitted or top-dose-only effect, or another doubt; inactive = no such curve, though single readings can be large; an effect the other way counts as inactive or inconclusive.

SMILES	TrxR1 substrate	GCN5L2 inh-1	VDR inhibitor	rTrxR1 inhibitor	others
CN1C(=O)C(=Cc2ccc(-c3cccc(Cl)c3)o2)C(=O)N(C)C1=O	nt	-12%	nt	nt
CCN(CC)C(=O)N[C@@H]1C[C@@H]2c3cccc4[nH]cc(c34)C[C@H]2N(C)C1	nt	-1%	-12%	?
C[C@@H]1Cc2c(Cl)cc(C(=O)N[C@H](Cc3ccccc3)C(=O)O)c(O)c2C(=O)O1	nt	30%	-7%	nt
O=C1NC(=S)NC(=O)C1=Cc1ccc(Br)s1	2%	?	22µM*	4.5µM*	VDR inh confirm=4.2*;VDR FP fluor=?;VDR bla=?;VDR cytotox=?
CN1C(=O)C(=Cc2ccccc2Oc2ccc(Cl)c(F)c2)C(=O)N(C)C1=O	-6%	-3%	28µM*	11µM*
OC[C@H]1O[C@@H](n2cnc3cc(Cl)c(Cl)cc32)[C@H](O)[C@H]1O	nt	-2%	?	nt
CCOC(=O)c1ccccc1C(=O)OCC	8%	-10%	-9%	18%
CC1=CC(=O)NP(=O)(Oc2ccc3ccccc3c2)N1 (stereo not given)	-8%	32µM*	-10%	?
Cc1ccc(N2C(=O)NC(=O)/C(=C\c3cnc(-c4ccccc4)nc3)C2=O)cc1	2%	40%	22µM*	3.5µM*	VDR inh confirm=27*;VDR FP fluor=?;VDR bla=11%;VDR cytotox=9%
O=C1NC(=O)N(c2ccccc2)C(=O)/C1=C\c1ccc([N+](=O)[O-])o1	nt	-7%	nt	nt
Cn1cc(C=C2C(=O)NC(=O)NC2=O)c2ccccc21	11%[57.1 µM]	-21%	-7%	8%
Cc1ccc(OP2(=O)Nc3cc(C)c(C)cc3S2)cc1 (stereo not given)	-6%[57.1 µM]	nt	7.9µM*	51%[57.1 µM]	VDR inh confirm=6.7*;VDR FP fluor=?;VDR bla=7%;VDR cytotox=-12%
Fc1ccc(C(OCCN2CCN(C/C=C/c3ccccc3)CC2)c2ccc(F)cc2)cc1	nt	-18%	-17%	nt
O=C1CS[C@@H](c2ccccc2Cl)c2cc(Cl)ccc2N1	nt	-23%	-8%	nt
COC(=O)[C@@H]1C[C@H]1[C@@H](NP(=O)(c1ccccc1)c1ccccc1)c1ccccc1	0%	-6%	0%	16µM*
O=C1NC(=O)C(=Cc2ccccc2[N+](=O)[O-])C(=O)N1	6%	nt	?	7.9µM*
CON(C)C(=O)Nc1ccc(Br)c(Cl)c1	nt	25%	6%	nt
Cc1ccccc1N1C(=O)NC(=O)/C(=C\c2cc(Br)c(N3CCOCC3)o2)C1=O	-29%	28%	?	22µM*
C[C@@]12CC[C@@H]3c4ccc(O)cc4C[C@H](CCCCCCCCCS(=O)CCCC(F)(F)C(F)(F)F)[C@H]3[C@@H]1CC[C@@H]2O (stereo not given in full)	nt	-10%	1%	nt
COc1ccc(-c2cc(=NCC(=O)O)c3ccccc3o2)cc1	i	?	9%	?	GCN5L2 inh-2=32*
CN(C)c1ccc(C=C2C(=O)NC(=S)NC2=O)cc1[N+](=O)[O-]	5%[57.1 µM]	-15%	22µM*	4µM*	VDR inh confirm=13*;VDR FP fluor=10µM*;VDR bla=28%;VDR cytotox=-8%
CN1C(=O)NC(=O)/C(=C\c2ccc([N+](=O)[O-])o2)C1=O	-6%	-2%	?	16µM*
CCn1c(N)c(C(=O)NC)sc1=S	-16%	-23%	25µM*	-17%[57.1 µM]
COc1cc(/C=C2/C(=O)NC(=O)N(c3ccc(C)cc3)C2=O)cc(OC)c1OC	9%	0%	?	?
CN1CC(C(=O)c2ccc(Cl)cc2)C(c2ccc(Cl)cc2Cl)C1 (stereo not given)	0%[57.1 µM]	6%	-9%	14%[57.1 µM]
SMILES	TrxR1 substrate	GCN5L2 inh-1	VDR inhibitor	rTrxR1 inhibitor	others
Cc1ccccc1N1C(=O)/C(=C/c2ccco2)C(=O)NC1=S	nt	2.2µM*	nt	nt
CC(=O)OC1C(=O)[C@]2(C)C(O)CC3OC[C@]3(OC(C)=O)C2[C@@H](OC(=O)c2ccccc2)[C@]2(O)CC(O)C(C)=C1C2(C)C (stereo not given in full)	nt	-2%	13%	nt
CCc1ccc(N2C(=O)NC(=O)/C(=C\C=C\c3ccco3)C2=O)cc1	-4%	-13%	?	-28%
C=C(C)[C@]12C[C@@H](C)[C@@]34OC(Cc5ccccc5)(O[C@@H]1[C@@H]3C=C(COC(=O)Cc1cc(I)c(O)c(OC)c1)C[C@]1(O)C(=O)C(C)=C[C@@H]41)O2	nt	?	0%	nt
Cc1ccccc1N1C(=O)NC(=O)/C(=C/c2ccc(N3CCOCC3)o2)C1=O	-7%[57.1 µM]	-9%	-4%	-46%
[O-]/[N+](=C/c1cccnc1)c1ccc(Br)cc1	-9%	-4%	45µM*	-2%
CN1CCC(O)(c2ccc(Cl)cc2)C(C(=O)c2ccc(Cl)cc2)C1 (stereo not given)	4%	-3%	?	0.11µM*
CCOC(=O)C(SP(=S)(OC)OC)c1ccccc1 (stereo not given)	nt	-20%	3.5µM*	nt
CC1CN1P(=O)(Oc1ccc2ccccc2c1)N1CC1C (stereo not given)	7%	nt	-4%	11%
O=C1NC(=O)C(=Cc2cccs2)C(=O)N1	9%[2.29 µM]	nt	?	9%[2.29 µM]
Cc1cc(C)cc(N2C(=O)NC(=O)/C(=C\C=C\c3ccco3)C2=O)c1	-9%	-1%	-22%	?
COP(=S)(OC)Oc1ccc(Sc2ccc(OP(=S)(OC)OC)cc2)cc1	1%	?	50µM*	10%
O=[N+]([O-])C(Br)(CO)CO	nt	?	5.6µM*	nt
COc1ccc2c3c1OC1C[C@@H](O)C=C[C@@]31CCN(C)C2 (stereo not given in full)	nt	-7%	-2%	nt
NCCCC[C@H](NC(=O)[C@H](Cc1ccccc1)NC(=O)[C@H](CCCN=C(N)N)NC(=O)[C@@H](N)Cc1ccc(O)cc1)C(N)=O	nt	13%	11%	nt
CCNc1nc(Cl)nc(NCC)n1	nt	28µM*	3%	nt
CCCCN1C(=O)/C(=C\c2ccco2)C(=O)N(CCc2ccccc2)C1=O	-7%	40µM*	148%	?
N[C@@]1(C(=O)O)CC[C@H](C(=O)O)C1	nt	-19%[0.501 µM]	9%	nt
